Compound activity from PubChem BioAssay.
Shown are actives, neighbours in structure and some others; about 7.3% of the full set was active somewhere.
ELG1 genotox = induces genotoxicity in HEK293T cells with luciferase-tagged ELG1; HEK293T ELG1-luciferase reporter, luminescence, 16 h; Potency, µM (doses to about 46 µM), for the others: at the highest dose activity change, positive = activation, most hits filed as activators; actives 1.3% (n = 330,000); AID 504466; note: % of control where 0% means no effect; nearly all actives have a fitted effect of over 60% in size
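DMSO vehicle served as control against compound-treated ELG1-luciferase HEK293T cells; exposure lasted 16 hr at 37 °C and 5% CO2, followed by ONE-Glo luminescence detection after 30 min.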
SMN2 splice enh = SMN2 splice variant enhancement | HEK293 SMN2-luciferase splicing reporter, luminescence, 30-36 h | Potency, µM (titrated, usually from 46.1 µM), inactives show top-dose activity change, positive = activation, usual class: activators | actives 2.8% (n = 210,000) | AID 1458; note: % of control where 0% means no effect; nearly all actives have a fitted effect of over 55% in size
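HEK293 cells carry an SMN2 minigene-luciferase reporter in which exon 7 inclusion puts luciferase in frame. Cells were seeded at 2000 cells/well, attached for 10-12 hours, then exposed to compounds for 30-36 hours at 37C before ONE-Glo luminescence.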
FLuc modulator = firefly luciferase modulation, counter-screen for miR-21 project | P08659 | purified FLuc, Km substrates, luminescence inhibition | Potency, µM (doses to about 57.5 µM), for the others: at the highest dose activity change, negative = inhibition, hits mostly inhibitors | actives 6.9% (n = 360,000) | AID 588342;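 note: plate controls were vehicle for no effect and reference inhibitor for full effect; nearly all actives have a fitted effect of over 55% in size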
Target sequence (P08659 whole entry, looked up): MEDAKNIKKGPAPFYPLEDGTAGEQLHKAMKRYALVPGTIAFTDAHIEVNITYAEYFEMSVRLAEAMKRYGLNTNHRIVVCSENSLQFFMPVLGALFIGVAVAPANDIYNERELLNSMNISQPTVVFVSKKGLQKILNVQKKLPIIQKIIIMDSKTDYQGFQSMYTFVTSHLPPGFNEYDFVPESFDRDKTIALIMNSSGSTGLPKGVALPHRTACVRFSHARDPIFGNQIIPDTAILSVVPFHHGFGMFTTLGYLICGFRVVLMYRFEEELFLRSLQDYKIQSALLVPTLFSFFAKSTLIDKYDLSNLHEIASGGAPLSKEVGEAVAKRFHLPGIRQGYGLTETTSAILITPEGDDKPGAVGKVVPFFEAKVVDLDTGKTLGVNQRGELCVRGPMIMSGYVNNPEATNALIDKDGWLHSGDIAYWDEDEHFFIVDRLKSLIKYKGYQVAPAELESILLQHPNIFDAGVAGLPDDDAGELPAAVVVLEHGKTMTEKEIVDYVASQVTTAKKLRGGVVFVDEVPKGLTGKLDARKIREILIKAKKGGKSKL
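Biochemical qHTS of compounds, final roughly 60 µM downward over six points, against 10 nM purified firefly luciferase using Km concentrations of substrates (10 uM D-luciferin, 10 uM ATP) in Tris acetate pH 7.5 buffer; luminescence output.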
Luc counter = Kinase-Glo luciferase inhibition (counter-screen). Q27757. Kinase-Glo luciferase, ATP luminescence, 8 min. Potency, µM (doses to about 38.3 µM), without a hit: top-dose activity change, negative = inhibition, hits mostly inhibitors. actives 0.28% (n = 200,000); note: % is set by controls: 0 for no effect and ±100 for the full control effect; nearly all actives have a fitted effect of over 60% in size
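Compounds were added to a substrate mix at pH 7.2 (50 mM imidazole, 10 uM ATP, within the enzyme's linear range), followed by Kinase-Glo detection reagent; luminescence was measured after 8 minutes at ambient temperature.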
Rab9 promoter act = activators of Rab9 promoter; Huh7 Rab9 promoter-luciferase reporter, luminescence, 24 h; Potency, µM (top dose mostly 9.22 µM), inactives show at the highest dose activation, negative = inhibition, actives largely listed as activators; actives 2.8% (n = 320,000); note: % of control where 0% means no effect; nearly all actives have a fitted effect of over 60% in size
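Huh7 reporter line, Rab9 promoter upstream of luciferase. Compound exposure 24 h at 37 °C in reduced-serum medium with 10% FBS. Read-out: luminescence.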
NPC1 promoter act = activators of NPC1 promoter. AID 485313. Potency, µM (titrated, usually from 9.22 µM), inactives show top-dose activation, usual class: activators. actives 2.4% (n = 320,000). Huh7 NPC1 promoter luciferase reporter, 24 h; note: % of control where 0% means no effect; nearly all actives have a fitted effect of over 60% in size
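Luminescence from an NPC1 promoter-driven luciferase reporter in stably transfected Huh7 cells was measured after 24 h compound treatment at 37 °C, followed by 10 min ambient incubation with luciferase detection reagent.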
Starred values were filed as active, the others as inactive; u = inconclusive; x = no result given; [ ] = remark or other dose. Calls come from the whole dose curve; as a rule, active = well fitted curve in the direction sought with a large enough effect; inconclusive = small, poorly fitted or top-dose-only effect, or another doubt; inactive = no such curve, though single readings can be large; an effect the other way counts as inactive or inconclusive. Potency is the fitted concentration of half-maximal effect.

SMILES	ELG1 genotox	SMN2 splice enh	FLuc modulator	Luc counter	Rab9 promoter act	NPC1 promoter act
CCOc1ccc(CCNC(=O)c2cn(CC)c3ccc(S(=O)(=O)N4CCc5ccccc5C4)cc3c2=O)cc1OCC	x	1%	-10%	x	x	x
CCOc1ccc(NC(=O)Cc2ccccc2)cc1	u	8.9µM*	21µM*	u	2.8µM*	3.5µM*
COc1cccc(C2C=C(c3ccc(C)cc3)Nc3c(C(=O)Nc4ccc(F)cc4)cnn32)c1OC (configuration not stated)	x	x	-4%	x	x	x
N#Cc1ccc(CN2CCC3(CC2)CCN(S(=O)(=O)c2ccccc2)CC3)cc1	x	-72%	x	-4%	x	x
O=C(COc1ccccc1[N+](=O)[O-])Nc1ccc(Br)cc1	u	x	9.5µM*	x	3.2µM*	u
CC1CC(C)CN(C(=O)c2cc3ccccc3o2)C1 (configuration not stated)	23µM*	x	u	x	u	23%
COc1ccccc1N1CCN(C(=O)c2cc(-c3ccccc3)on2)CC1	-1%	x	2%	x	0%	0%
CCOc1ccc(NC(=O)CN2C(=O)CSC(C)C2=O)cc1 (configuration not stated)	-2%	9%	17µM*	-1%	-2%	-1%
COc1ccc(-c2noc(N(C)CC(=O)Nc3cccc(C(F)(F)F)c3)n2)cc1	2%	9%	8.5µM*	-10%	22%	u
COc1ccccc1C(=O)Oc1c(Sc2ccccc2)c(C)nn1C(C)(C)C	x	-8%	-1%	x	x	x
CCOc1ccc(C(=O)NCC(=O)OCCCOC(=O)CNC(=O)c2ccc(OCC)cc2)cc1	9%	x	u	x	-2%	-4%
COc1ccc(CCNC(=O)c2ccc3c(c2)N(Cc2ccccc2Cl)C(=O)c2ccccc2S3)cc1OC	x	x	-2%	x	x	x
COc1ccc(-c2nc(SCC(=O)Nc3cccc(C(C)=O)c3)n[nH]2)cc1	x	x	6.7µM*	x	x	x
Cc1noc(NS(=O)(=O)c2ccc(N/C=C\C(=O)c3ccc(F)cc3)cc2)c1C	18%	3%	u	-2%	0%	-1%
COc1ccc(OCC(=O)Nc2ccc(S(=O)(=O)Nc3nc(C)cc(C)n3)cc2)cc1	-1%	3%	-19%	-3%	4%	-2%
Cc1ccc(C(=O)COC(=O)c2cccc(O)c2)s1	2%	x	0.43µM*	x	4%	15%
CCN(CC)C(=O)CSc1nc2ccc(NC(=O)CSc3nnc(N)s3)cc2s1	-6%	3%	u	0%	6%	6%
O=C(c1cccc(F)c1)N1CCC2(CC1)CN(c1ccccn1)C2	x	-38%	x	-4%	x	x
COc1ccc(C(=O)Nc2ccccc2C(=O)NC(Cc2ccc(O)cc2)C(=O)NNC(=O)c2ccncc2)cc1 (configuration not stated)	2%	29%	12µM*	-1%	13%	-1%
Cc1ccc(Nc2nc(N)nc(CSc3nccn3C)n2)c(C)c1	15µM*	90%	u	0%	u	u
Cc1cc(/C=C\c2ccccc2)nc2ccccc12	u	x	1.5µM*	0%	u	23%
O=C(O)COc1ccc(/C=C/C(=O)c2ccc(C3CCCCC3)cc2)cc1	3%	x	0.38µM*	x	u	u
Nc1nc(-c2cc3ccccc3o2)cs1	u	x	4.3µM*	x	2µM*	2.2µM*
O=C(CCc1nnc(CCCc2ccccc2)o1)NC(C1CC1)C1CC1	21µM*	14µM*	12µM*	-4%	2.8µM*	u
O=C(CNc1ccc2ccccc2c1)N/N=C/c1cc2ccccc2nc1Cl	-2%	-17%	15µM*	5%	-3%	7%
COc1cccc(C(=O)/C=C2\Sc3ccccc3N2C)c1	1.5µM*	6.3µM*	1.1µM*	-16%	0.89µM*	0.71µM*
O=C(c1ccncc1)N1CCC2(CCCN(c3cccc(-c4ccccc4)c3)C2)CC1	x	-26%	x	-1%	x	x
CCOc1cc(/C=N/NC(=O)c2ccccn2)ccc1OC(=O)c1cccs1	u	x	u	x	8%	18%
O=C(CSc1nnc(NC(=O)c2ccc(F)cc2)s1)NC1CCCC1	u	x	2.4µM*	x	3.5µM*	u
COc1ccc(OCc2cc(C(=O)NC3CCOCC3)no2)c2ccccc12	0%	x	-5%	x	4%	-4%
